# Several values for one entry are separate records, joined by “and”; a condition that tells them apart may be missing. Equal entries are not always repeated. Activity calls are given as the source filed them.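 Rule for the calls: active = compounds whose dose series gives a full or clear partial fitted curve of increased nuclear translocation; inconclusive = weak partial curve or effect only at the top dose; inactive = no dose-dependent translocation response.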
# Biological target: Glucocorticoid receptor (Homo sapiens) (UniProt P04150)
# Sequence (P04150 whole entry, looked up): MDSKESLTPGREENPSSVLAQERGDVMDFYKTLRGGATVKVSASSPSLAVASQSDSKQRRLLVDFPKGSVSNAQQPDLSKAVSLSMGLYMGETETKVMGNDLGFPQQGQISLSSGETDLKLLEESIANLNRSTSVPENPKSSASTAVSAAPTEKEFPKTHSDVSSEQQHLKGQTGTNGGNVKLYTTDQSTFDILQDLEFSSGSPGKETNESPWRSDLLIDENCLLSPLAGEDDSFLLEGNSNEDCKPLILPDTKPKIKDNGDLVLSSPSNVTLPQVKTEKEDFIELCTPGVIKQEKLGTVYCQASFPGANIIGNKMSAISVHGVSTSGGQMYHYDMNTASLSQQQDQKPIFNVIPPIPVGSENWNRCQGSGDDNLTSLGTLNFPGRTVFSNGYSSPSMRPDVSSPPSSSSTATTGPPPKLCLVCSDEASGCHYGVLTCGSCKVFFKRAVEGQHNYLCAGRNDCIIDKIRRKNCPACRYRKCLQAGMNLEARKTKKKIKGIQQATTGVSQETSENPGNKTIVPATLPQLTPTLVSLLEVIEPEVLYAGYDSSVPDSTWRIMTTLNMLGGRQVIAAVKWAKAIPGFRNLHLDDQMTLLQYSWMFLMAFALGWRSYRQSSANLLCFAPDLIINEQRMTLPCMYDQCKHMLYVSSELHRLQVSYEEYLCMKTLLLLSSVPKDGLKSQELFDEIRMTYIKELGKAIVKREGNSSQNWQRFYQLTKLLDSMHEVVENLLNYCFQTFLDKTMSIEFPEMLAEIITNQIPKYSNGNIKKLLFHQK
# Test: GR-GFP Redistribution (AID 450)
# Conditions: U2OS GR-GFP nuclear translocation, laser cytometry, 2 h
# Potency is the fitted concentration of half-maximal effect.
row,SMILES,Potency
1,COC(=O)[C@@H](N)CCCN=C(N)N[N+](=O)[O-],> 46 µM (inactive)
2,C[C@@H](N)Cc1cnc[nH]1,> 46 µM (inactive)
3,CNCCc1ccc(O)c(O)c1,> 46 µM (inactive)
4,c1ccc(CCCN2CCN(CCOC(c3ccccc3)c3ccccc3)CC2)cc1,> 46 µM (inactive)
5,CN[C@@H]1C[C@@H](c2ccc(Cl)c(Cl)c2)c2ccccc21,> 46 µM (inactive)
6,O=C1CCCN1CC#CCN1CCCC1,> 46 µM (inactive)
7,Cc1nc(-c2ccc(-c3ccc(C(=O)N4CCc5cc6c(cc54)C4(CCN(C)CC4)CO6)cc3)c(C)c2)no1,> 46 µM (inactive)
8,O=C(O)Cc1cnc[nH]1,> 46 µM (inactive)
9,NC(=NCCC[C@H](N)C(=O)O)N[N+](=O)[O-],> 46 µM (inactive)
10,NCCc1c[nH]c2ccccc12,> 46 µM (inactive)
11,CNCCc1c[nH]c2ccc(O)cc12,> 46 µM (inactive)
12,CCOC(=O)c1cncn1[C@H](C)c1ccccc1,> 46 µM (inactive)
13,Cn1cnc(CCN)c1,> 46 µM (inactive)
14,CC(=O)OCC1=C(C(=O)O)N2C(=O)[C@@H](N)[C@@H]2SC1,> 20.6 µM (inactive)
15,CC[C@@]1(O)C(=O)OCc2c1cc1n(c2=O)Cc2cc3ccccc3nc2-1,> 46 µM (inactive) and > 20.6 µM (inactive)
16,CCCN1CCO[C@@H]2c3cc(O)ccc3OC[C@H]21,> 46 µM (inactive)

row,SMILES,Potency
1,CCCCc1ccc(C(=O)O)nc1,> 46 µM (inactive) and > 20.6 µM (inactive)
2,CC(=O)NCCc1c[nH]c2ccccc12,> 46 µM (inactive)
3,Cc1nccc2c1[nH]c1ccccc12,> 46 µM (inactive) and > 20.6 µM (inactive)
4,C[C@@H]1O[C@H](C[N+](C)(C)C)C[C@H]1O,> 46 µM (inactive)
5,CC1=NN=C(c2ccc(N)cc2)c2cc3c(cc2C1)OCO3,> 46 µM (inactive)
6,CCCN(CCC)[C@@H]1CCc2ccc(O)cc2C1,> 46 µM (inactive)
7,O=c1cccc2n1CC1CNC[C@H]2C1,> 20.6 µM (inactive) and > 46 µM (inactive)
8,NCc1cc(=O)[nH]o1,> 46 µM (inactive)
9,O=C(O)CC[N+](=O)[O-],> 46 µM (inactive)
10,CCCN1CCC[C@H](c2cccc(O)c2)C1,> 46 µM (inactive)
11,Clc1cnc(Oc2ccc(Oc3ncc(Cl)cc3Cl)cc2)c(Cl)c1,> 46 µM (inactive)
12,NCCc1c[nH]c2ccc(O)cc12,> 46 µM (inactive) and > 20.6 µM (inactive)
13,CC(C)Oc1cccnc1N(C)C1CCN(Cc2ccccc2)CC1,> 46 µM (inactive)
14,COc1ccc(C(=O)c2c(C)n(CCN3CCOCC3)c3cc(I)ccc23)cc1,> 46 µM (inactive)
15,S=C(NC1CCCCC1)N1CCC(c2cnc[nH]2)CC1,> 46 µM (inactive)
